# Test results reported in publication PMC7862700, “An all-to-all approach to the identification of sequence-specific readers for epigenetic DNA modifications on cytosine”.
# Tests used:
# Experiment in all cases: DAPPL (digital affinity profiling via proximity ligation, sequencing); 10 mM Tris-HCl pH 7.5, 50 mM NaCl, 1 mM DTT, 4% glycerol, room temperature, 30 min; GST-TFs on glutathione beads, 16-mer random dsDNA library, 0.1% formaldehyde crosslink after washing; high values mean tight binding
# FLI1 = biological target: T1, FLI1 (Homo sapiens, UniProt Q01543 1-452); conditions: protein: recombinant; tags: N-terminal GST; dsDNA, one strand shown
# T1 sequence: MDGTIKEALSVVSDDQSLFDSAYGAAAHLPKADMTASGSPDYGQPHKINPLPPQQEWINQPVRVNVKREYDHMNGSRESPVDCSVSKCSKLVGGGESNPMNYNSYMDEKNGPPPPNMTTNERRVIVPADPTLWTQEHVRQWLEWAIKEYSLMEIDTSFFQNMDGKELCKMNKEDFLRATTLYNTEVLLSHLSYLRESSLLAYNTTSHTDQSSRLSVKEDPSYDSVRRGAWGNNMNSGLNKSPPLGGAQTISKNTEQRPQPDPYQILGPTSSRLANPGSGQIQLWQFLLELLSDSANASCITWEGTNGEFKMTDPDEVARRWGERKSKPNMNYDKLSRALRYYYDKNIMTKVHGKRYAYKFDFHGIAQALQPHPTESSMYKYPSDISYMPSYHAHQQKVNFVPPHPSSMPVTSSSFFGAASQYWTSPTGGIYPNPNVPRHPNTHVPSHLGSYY
# Procedure, shortened: (§1)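 A tag-only sample was pooled with DNA-barcoded human transcription factors that had been expressed in yeast as GST fusions and captured on glutathione beads. The pools were incubated for 30 min at room temperature with 200 nmole of a random double-stranded 16-mer DNA library in Tris/NaCl/DTT/glycerol buffer, then washed, crosslinked with 0.1% formaldehyde, proximity-ligated (BsaI/T4 ligase, 1 h, 37 °C), PCR-amplified and sequenced on an Illumina NextSeq500. Binding signal is each hexamer's read frequency for a factor divided by its frequency for the tag-only sample.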
# ELK1 = biological target: T2, ELK1 (Homo sapiens, UniProt P19419 1-428); conditions: protein: recombinant; tags: N-terminal GST; dsDNA, one strand shown
# T2 sequence: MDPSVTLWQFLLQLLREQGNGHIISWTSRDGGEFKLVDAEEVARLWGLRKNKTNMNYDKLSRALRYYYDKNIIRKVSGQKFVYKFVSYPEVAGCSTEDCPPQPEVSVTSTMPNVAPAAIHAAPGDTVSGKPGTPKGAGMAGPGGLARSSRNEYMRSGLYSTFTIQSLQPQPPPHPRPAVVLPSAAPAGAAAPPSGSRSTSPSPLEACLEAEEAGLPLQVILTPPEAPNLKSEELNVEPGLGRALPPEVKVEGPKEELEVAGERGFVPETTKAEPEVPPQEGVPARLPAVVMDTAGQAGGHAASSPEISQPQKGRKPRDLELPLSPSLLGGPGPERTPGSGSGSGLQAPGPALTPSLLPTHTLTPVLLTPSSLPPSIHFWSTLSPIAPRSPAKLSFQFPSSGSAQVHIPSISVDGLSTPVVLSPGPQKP
# Procedure, shortened: as §1
# GABPA = biological target: T3, GABPA (Homo sapiens, UniProt Q06546 1-454); conditions: protein: recombinant; tags: N-terminal GST; dsDNA, one strand shown
# T3 sequence: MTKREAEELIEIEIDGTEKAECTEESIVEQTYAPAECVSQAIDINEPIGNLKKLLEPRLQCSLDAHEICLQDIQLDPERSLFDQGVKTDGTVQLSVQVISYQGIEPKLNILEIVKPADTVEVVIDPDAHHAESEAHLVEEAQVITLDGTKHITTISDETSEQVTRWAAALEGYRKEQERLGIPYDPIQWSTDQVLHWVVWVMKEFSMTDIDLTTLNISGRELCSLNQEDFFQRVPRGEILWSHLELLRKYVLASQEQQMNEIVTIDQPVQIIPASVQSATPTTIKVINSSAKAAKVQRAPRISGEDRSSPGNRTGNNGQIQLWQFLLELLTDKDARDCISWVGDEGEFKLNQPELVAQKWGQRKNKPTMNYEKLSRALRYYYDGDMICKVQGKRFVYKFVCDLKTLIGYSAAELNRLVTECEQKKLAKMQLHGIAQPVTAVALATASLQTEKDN
# Procedure, shortened: as §1
# ERG = biological target: T4, ERG (Homo sapiens, UniProt P11308 1-479); conditions: protein: recombinant; tags: N-terminal GST; dsDNA, one strand shown
# T4 sequence: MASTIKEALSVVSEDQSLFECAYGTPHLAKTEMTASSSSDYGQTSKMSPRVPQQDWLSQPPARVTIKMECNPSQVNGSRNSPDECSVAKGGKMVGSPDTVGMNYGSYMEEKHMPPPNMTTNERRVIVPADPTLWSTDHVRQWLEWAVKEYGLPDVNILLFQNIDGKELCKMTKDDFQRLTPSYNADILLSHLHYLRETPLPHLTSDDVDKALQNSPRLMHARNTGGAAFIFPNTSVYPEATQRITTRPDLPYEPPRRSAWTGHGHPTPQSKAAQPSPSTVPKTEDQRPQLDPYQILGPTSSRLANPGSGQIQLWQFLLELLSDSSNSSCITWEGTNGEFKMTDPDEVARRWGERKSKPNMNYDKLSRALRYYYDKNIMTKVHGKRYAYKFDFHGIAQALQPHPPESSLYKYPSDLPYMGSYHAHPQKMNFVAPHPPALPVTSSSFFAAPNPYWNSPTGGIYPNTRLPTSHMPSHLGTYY
# Procedure, shortened: as §1
# ELF1 = ELF1 (Homo sapiens, UniProt P32519 1-619); conditions: protein: recombinant; tags: N-terminal GST; dsDNA, one strand shown
# ELF1, sequence (P32519 whole entry): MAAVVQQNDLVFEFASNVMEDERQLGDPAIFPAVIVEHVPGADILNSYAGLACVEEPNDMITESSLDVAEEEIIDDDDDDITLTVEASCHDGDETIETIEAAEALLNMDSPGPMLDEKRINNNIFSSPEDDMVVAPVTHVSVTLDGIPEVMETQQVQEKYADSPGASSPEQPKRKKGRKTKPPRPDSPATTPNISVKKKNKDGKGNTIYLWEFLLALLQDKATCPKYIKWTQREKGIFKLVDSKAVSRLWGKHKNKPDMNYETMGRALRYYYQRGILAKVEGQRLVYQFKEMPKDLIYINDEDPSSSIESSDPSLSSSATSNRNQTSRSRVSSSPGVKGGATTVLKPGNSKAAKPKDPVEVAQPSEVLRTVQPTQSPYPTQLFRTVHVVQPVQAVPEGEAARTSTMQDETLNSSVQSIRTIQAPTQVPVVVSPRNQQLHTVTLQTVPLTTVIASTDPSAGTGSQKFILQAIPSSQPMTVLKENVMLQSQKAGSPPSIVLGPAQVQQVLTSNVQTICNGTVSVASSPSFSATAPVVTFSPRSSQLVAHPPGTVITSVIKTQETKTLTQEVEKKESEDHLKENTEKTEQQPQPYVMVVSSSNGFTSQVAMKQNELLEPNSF
# Procedure, shortened: as §1
# EHF = biological target: T5, EHF (Homo sapiens, UniProt Q9NZC4 1-300); conditions: protein: recombinant; tags: N-terminal GST; dsDNA, one strand shown
# T5 sequence: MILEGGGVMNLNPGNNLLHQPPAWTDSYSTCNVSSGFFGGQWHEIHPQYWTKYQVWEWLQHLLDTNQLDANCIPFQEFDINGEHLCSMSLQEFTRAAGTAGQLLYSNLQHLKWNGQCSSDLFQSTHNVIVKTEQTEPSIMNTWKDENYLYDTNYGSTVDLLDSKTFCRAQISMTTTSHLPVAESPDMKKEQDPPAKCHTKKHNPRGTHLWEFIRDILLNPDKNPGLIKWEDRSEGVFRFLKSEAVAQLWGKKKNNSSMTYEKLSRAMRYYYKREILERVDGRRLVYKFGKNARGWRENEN
# Procedure, shortened: as §1
# SPI1 = SPI1 (Homo sapiens, UniProt P17947 1-270); conditions: protein: recombinant; tags: N-terminal GST; dsDNA, one strand shown
# Procedure, shortened: as §1
# SPIB = SPIB (Homo sapiens, UniProt Q01892 1-262); conditions: protein: recombinant; tags: N-terminal GST; dsDNA, one strand shown
# SPIB, sequence (Q01892 whole entry): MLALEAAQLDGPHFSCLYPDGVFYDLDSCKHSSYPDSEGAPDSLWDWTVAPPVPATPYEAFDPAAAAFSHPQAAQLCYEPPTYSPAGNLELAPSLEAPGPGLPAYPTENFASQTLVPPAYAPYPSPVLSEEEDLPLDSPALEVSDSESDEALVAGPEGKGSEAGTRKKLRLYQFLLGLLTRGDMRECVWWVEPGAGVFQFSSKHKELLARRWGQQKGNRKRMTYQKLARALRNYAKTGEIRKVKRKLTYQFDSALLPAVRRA
# Procedure, shortened: as §1
# ELK3 = biological target: T6, ELK3 (Homo sapiens, UniProt P41970 1-407); conditions: protein: recombinant; tags: N-terminal GST; dsDNA, one strand shown
# T6 sequence: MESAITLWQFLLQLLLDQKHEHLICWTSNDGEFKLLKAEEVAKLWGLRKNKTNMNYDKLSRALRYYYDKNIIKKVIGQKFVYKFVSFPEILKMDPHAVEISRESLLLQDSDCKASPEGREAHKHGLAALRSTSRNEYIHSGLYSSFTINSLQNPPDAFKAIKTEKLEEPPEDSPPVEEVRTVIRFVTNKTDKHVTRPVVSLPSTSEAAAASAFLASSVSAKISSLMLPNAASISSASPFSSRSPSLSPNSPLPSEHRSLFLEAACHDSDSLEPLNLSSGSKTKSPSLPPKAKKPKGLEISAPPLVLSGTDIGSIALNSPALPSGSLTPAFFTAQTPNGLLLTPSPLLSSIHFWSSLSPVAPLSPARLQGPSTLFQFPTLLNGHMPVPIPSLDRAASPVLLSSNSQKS
# Procedure, shortened: as §1
# FEV = biological target: T7, FEV (Homo sapiens, UniProt Q99581 1-238); conditions: protein: recombinant; tags: N-terminal GST; dsDNA, one strand shown
# T7 sequence: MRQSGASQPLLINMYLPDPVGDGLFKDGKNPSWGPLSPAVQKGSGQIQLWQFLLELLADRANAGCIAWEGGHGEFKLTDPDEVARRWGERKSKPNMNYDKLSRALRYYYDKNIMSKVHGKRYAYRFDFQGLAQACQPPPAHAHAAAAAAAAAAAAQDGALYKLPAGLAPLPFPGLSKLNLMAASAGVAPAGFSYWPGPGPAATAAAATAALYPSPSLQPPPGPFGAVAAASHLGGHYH
# Procedure, shortened: as §1
# ETV5 = ETV5 (Homo sapiens, UniProt P41161 1-510); conditions: protein: recombinant; tags: N-terminal GST; dsDNA, one strand shown
# ETV5, sequence (P41161 whole entry): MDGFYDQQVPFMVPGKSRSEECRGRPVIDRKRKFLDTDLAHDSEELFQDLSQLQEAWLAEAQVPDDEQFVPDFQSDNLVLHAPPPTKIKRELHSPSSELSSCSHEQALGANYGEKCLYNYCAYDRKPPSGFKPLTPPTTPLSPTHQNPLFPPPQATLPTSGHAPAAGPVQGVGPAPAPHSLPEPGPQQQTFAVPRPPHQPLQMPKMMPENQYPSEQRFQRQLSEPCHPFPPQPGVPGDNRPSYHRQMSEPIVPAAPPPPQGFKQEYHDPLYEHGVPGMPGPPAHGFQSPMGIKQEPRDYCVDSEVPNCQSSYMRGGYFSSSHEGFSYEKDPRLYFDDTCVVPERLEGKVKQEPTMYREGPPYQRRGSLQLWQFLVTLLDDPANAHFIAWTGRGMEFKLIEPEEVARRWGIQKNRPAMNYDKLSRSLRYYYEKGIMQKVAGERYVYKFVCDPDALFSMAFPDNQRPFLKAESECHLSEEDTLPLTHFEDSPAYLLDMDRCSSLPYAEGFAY
# Procedure, shortened: as §1
# HSF1 = HSF1 (Homo sapiens, UniProt Q00613 1-529); conditions: protein: recombinant; tags: N-terminal GST; chain copies: 3; dsDNA, one strand shown
# HSF1, sequence (Q00613 whole entry): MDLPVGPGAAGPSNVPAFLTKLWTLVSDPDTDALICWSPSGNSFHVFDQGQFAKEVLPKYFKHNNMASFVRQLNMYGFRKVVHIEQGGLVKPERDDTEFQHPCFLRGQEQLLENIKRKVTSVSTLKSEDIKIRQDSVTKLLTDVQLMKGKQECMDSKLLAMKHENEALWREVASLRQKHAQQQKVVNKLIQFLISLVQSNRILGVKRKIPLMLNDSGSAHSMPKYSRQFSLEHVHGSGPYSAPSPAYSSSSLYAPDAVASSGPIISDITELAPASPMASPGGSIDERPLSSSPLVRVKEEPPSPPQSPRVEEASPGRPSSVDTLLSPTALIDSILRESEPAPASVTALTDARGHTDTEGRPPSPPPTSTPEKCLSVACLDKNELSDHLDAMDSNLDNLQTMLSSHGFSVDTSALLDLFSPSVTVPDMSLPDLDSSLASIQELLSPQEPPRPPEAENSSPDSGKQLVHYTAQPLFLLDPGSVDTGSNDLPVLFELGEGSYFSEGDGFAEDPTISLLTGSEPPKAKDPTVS
# Procedure, shortened: as §1
# SPIC = biological target: T8, SPIC (Homo sapiens, UniProt Q8N5J4 1-248); conditions: protein: recombinant; tags: N-terminal GST; dsDNA, one strand shown
# T8 sequence: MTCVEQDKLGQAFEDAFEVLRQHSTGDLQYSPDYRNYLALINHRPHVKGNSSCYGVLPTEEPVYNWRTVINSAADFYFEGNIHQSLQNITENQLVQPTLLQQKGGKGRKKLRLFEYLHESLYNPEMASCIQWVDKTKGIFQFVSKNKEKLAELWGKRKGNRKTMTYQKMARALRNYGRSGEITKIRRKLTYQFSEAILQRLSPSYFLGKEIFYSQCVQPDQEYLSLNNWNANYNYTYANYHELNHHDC
# Procedure, shortened: as §1
# ELF4 = ELF4 (Homo sapiens, UniProt Q99607 1-663); conditions: protein: recombinant; tags: N-terminal GST; dsDNA, one strand shown
# ELF4, sequence (Q99607 whole entry): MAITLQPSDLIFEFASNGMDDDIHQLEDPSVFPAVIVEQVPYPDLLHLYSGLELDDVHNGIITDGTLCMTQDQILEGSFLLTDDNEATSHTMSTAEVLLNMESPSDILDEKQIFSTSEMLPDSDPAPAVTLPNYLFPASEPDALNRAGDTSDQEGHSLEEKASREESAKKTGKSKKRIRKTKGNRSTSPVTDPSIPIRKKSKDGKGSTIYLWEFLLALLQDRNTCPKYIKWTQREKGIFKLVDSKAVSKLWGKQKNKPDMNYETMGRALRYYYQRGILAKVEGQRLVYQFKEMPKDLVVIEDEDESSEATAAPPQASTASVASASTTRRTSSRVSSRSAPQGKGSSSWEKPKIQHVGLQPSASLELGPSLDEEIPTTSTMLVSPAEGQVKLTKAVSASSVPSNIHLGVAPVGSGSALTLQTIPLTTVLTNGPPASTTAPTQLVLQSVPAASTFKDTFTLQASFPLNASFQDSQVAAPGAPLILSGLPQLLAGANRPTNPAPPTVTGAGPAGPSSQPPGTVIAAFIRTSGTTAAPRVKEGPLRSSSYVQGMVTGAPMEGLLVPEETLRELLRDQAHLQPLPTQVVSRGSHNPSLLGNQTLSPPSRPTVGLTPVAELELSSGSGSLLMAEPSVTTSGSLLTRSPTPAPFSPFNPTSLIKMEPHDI
# Procedure, shortened: as §1
# ELK4 = biological target: T9, ELK4 (Homo sapiens, UniProt P28324-2 1-405); conditions: protein: recombinant; tags: N-terminal GST; dsDNA, one strand shown
# T9 sequence: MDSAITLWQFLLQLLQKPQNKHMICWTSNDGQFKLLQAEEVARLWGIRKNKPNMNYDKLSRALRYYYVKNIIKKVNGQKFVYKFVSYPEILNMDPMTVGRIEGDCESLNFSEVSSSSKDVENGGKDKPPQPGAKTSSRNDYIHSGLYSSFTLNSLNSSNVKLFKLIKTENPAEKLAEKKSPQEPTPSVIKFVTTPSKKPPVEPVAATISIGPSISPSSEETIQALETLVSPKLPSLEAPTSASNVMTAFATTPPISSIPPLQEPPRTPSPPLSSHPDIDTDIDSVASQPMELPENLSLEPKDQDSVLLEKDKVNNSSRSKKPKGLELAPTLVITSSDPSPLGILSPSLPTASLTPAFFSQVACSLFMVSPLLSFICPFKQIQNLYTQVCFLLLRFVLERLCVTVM
# Procedure, shortened: as §1
# ETV2 = biological target: T10, ETV2 (Homo sapiens, UniProt O00321 1-342); conditions: protein: recombinant; tags: N-terminal GST; dsDNA, one strand shown
# T10 sequence: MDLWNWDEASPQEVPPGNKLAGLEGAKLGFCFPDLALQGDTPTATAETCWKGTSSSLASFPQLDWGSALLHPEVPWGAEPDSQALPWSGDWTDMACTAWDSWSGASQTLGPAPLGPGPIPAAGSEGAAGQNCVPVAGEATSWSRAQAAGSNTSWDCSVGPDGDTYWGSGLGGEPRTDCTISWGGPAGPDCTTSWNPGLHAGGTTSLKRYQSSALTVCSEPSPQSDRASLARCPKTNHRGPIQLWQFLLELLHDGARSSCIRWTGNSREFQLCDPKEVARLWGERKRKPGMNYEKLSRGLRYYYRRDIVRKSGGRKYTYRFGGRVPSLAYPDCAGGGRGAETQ
# Procedure, shortened: as §1
# ELF3 = biological target: T11, ELF3 (Homo sapiens, UniProt P78545 1-371); conditions: protein: recombinant; tags: N-terminal GST; dsDNA, one strand shown
# T11 sequence: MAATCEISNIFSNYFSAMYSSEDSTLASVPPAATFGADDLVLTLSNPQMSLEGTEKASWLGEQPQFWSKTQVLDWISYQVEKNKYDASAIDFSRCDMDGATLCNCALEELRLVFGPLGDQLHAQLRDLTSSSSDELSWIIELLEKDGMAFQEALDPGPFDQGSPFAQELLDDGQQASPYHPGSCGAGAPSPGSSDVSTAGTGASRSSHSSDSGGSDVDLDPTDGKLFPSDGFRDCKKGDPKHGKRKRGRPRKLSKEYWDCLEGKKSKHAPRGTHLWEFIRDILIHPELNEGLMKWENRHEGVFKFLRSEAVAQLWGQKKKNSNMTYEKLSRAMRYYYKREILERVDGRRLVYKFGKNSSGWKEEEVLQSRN
# Procedure, shortened: as §1
# CRX = CRX (Homo sapiens, UniProt O43186 1-299); conditions: protein: recombinant; tags: N-terminal GST; dsDNA, one strand shown
# CRX, sequence (O43186 whole entry): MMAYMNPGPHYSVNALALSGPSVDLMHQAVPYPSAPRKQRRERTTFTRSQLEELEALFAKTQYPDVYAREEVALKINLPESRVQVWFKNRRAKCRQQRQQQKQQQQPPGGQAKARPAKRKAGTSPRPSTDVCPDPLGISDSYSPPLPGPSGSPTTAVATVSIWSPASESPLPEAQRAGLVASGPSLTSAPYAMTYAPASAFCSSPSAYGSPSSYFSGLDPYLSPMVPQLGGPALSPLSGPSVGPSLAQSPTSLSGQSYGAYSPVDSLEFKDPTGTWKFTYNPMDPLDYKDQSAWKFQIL
# Procedure, shortened: as §1
# ETV1 = ETV1 (Homo sapiens, UniProt P50549 1-477); conditions: protein: recombinant; tags: N-terminal GST; dsDNA, one strand shown
# ETV1, sequence (P50549 whole entry): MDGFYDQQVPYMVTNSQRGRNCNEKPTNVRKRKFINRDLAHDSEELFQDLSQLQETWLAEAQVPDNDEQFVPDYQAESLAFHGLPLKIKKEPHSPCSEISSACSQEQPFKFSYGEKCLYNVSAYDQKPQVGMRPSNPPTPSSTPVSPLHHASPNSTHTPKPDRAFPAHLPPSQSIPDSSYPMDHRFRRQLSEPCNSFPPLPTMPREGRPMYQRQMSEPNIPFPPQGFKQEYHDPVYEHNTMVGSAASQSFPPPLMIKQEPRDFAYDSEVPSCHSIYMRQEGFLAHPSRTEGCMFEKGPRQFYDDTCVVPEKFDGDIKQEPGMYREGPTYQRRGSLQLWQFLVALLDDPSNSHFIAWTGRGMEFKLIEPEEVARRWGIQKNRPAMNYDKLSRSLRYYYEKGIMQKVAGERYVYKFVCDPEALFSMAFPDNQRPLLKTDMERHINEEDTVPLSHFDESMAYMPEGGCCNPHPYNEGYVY
# Procedure, shortened: as §1
sequence,measurement,setting,value
GCCCTT,binding signal,FLI1,"1.23 fold enrichment (6-mer frequency, TF over GST control)"
same,binding signal,ELK1,"1.11 fold enrichment (6-mer frequency, TF over GST control)"
same,binding signal,GABPA,"1.18 fold enrichment (6-mer frequency, TF over GST control)"
same,binding signal,ERG,"1.16 fold enrichment (6-mer frequency, TF over GST control)"
same,binding signal,ELF1,"1.25 fold enrichment (6-mer frequency, TF over GST control)"
same,binding signal,EHF,"1.19 fold enrichment (6-mer frequency, TF over GST control)"
same,binding signal,SPI1,"1.22 fold enrichment (6-mer frequency, TF over GST control)"
same,binding signal,SPIB,"1.28 fold enrichment (6-mer frequency, TF over GST control)"
same,binding signal,ELK3,"1.24 fold enrichment (6-mer frequency, TF over GST control)"
same,binding signal,FEV,"1.19 fold enrichment (6-mer frequency, TF over GST control)"
same,binding signal,ETV5,"1.16 fold enrichment (6-mer frequency, TF over GST control)"
same,binding signal,HSF1,"1.11 fold enrichment (6-mer frequency, TF over GST control)"
same,binding signal,SPIC,"1.1 fold enrichment (6-mer frequency, TF over GST control)"
same,binding signal,ELF4,"1.13 fold enrichment (6-mer frequency, TF over GST control)"
same,binding signal,ELK4,"1.19 fold enrichment (6-mer frequency, TF over GST control)"
same,binding signal,ETV2,"1.28 fold enrichment (6-mer frequency, TF over GST control)"
same,binding signal,ELF3,"1.29 fold enrichment (6-mer frequency, TF over GST control)"
same,binding signal,CRX,"1.06 fold enrichment (6-mer frequency, TF over GST control)"
same,binding signal,ETV1,"1.17 fold enrichment (6-mer frequency, TF over GST control)"
